Assay [1] can be described thus: Confirmatory screen NINDS Rhodamine qHTS for Zika virus inhibitors (AID 1347161).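 Note: purified Zika NS2B-NS3 protease with linked NS2B cofactor domain and Rhodamine110 peptide substrate; plate controls were no-inhibitor control for no effect and no-enzyme control for full effect; nearly all actives have a fitted effect of over 60% in size.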 The method in brief:
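Percent inhibition, normalized to uninhibited and enzyme-free controls, is fitted to a 4-parameter Hill equation. Fluorescence change comes from a 15-min cleavage of 1.5 microM bis-peptide Rhodamine110 substrate by 25 nM linked NS2B-NS3 at room temperature.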
(Quantitative high-throughput screening tests each substance at several concentrations.)

The nature of assay [2]: Tertiary RLuc qRT-PCR qHTS assay for Zika virus inhibitors (AID 1347169). Note: top concentration of the series differs between compounds; % is set by controls: 0 for no effect and ±100 for the full control effect; nearly all actives have a fitted effect of over 55% in size. The method, boiled down:
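Vero cells (1,000 per well) plated overnight at 37 degrees C, treated with compound in DMSO, then infected with recombinant ZIKV-RLuc (Cambodian) at MOI 1-2 for 48-72 hrs. Live-cell Renilla luciferase substrate added; luminescence read after 1-1.5 hrs.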

Assay [3] addresses Cytochrome P450 1A2 (Homo sapiens) (UniProt P05177). Nature of the assay: p450-cyp1a2 (AID 410; calls by dose curve; note: potency is the fitted concentration of half-maximal effect;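 for activity change, negative = inhibition: -100% = full effect of reference inhibitor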). The method, boiled down: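 Luminescent readout of luciferin formed from Luciferin-ME by human CYP1A2; data normalized against complete inhibition by 57 uM furafylline. Enzyme 20nM, substrate 100uM at Km, 100mM KPO4 buffer, 60 min reaction at room temperature.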
The target of assay [4] is Glucocorticoid receptor (Homo sapiens) (UniProt P04150). Put plainly: GR-GFP Redistribution (AID 450;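 active = compounds whose dose series gives a full or clear partial fitted curve of increased nuclear translocation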; note: potency is the fitted concentration of half-maximal effect). The settings on record: U2OS GR-GFP nuclear translocation, laser cytometry, 2 h.
Assay [5] deals with DNA dC->dU-editing enzyme APOBEC-3G (Homo sapiens) (UniProt Q9HC16). Nature of the assay: qHTS for inhibitors of Vif-A3G interactions: Validation (AID 588379). Note: 0% is about no effect. The method, boiled down: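 HeLa cells stably expressing Vif and A3G-eYFP, 700 cells/well, incubated overnight at 37 deg C, then exposed to compound overnight at 37 deg C. Inhibition of Vif-mediated degradation read as increased yellow fluorescence (Ex 488/Em 500-530) by laser-scanning cytometry.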

Assay [6] in a line: Primary qHTS for small molecule stabilizers of the endoplasmic reticulum resident proteome: Secreted ER Calcium Modulated Protein (SERCaMP) assay (AID 1508630). Note: % is set by controls: 0 for no effect and ±100 for the full control effect. The method in brief:
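GLuc-SERCaMP-expressing SH-SY5Y cells, pretreated 16 h with compound, are challenged with thapsigargin to empty ER calcium stores; after 4 h, coelenterazine is added directly to the medium and luminescence is imaged.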

A short description of assay [7]: AP1 Signaling Pathway (AID 357; active = well fitted curve in either direction with a large enough effect, not every such curve was filed as active;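 note: ME-180 reporter cells stimulated with EGF at its EC50 level; % is set by controls: 0 for no effect and ±100 for the full control effect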). The settings on record: ME-180 AP-1-bla reporter, EGF-induced, beta-lactamase ratio, 5 h. The method in brief:
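Cells are seeded overnight, exposed to compound titrations and an EC50 level of EGF for 5 hours at 37 °C, then loaded with CCF4 dye for 2.5 hours. Beta-lactamase activity under the AP-1 element is read as a blue/green ratio.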

Assay [8] is described as follows: NFAT Signaling Pathway (AID 444; active = well fitted curve in either direction with a large enough effect, not every such curve was filed as active;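 note: carbachol stimulus at about its EC50 of 1 µM final; % is set by controls: 0 for no effect and ±100 for the full control effect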). The settings on record: Jurkat NFAT-bla M1, carbachol, beta-lactamase ratio, 5 h. The method, boiled down:
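Jurkat cells with NFAT-driven β-lactamase reporter and co-expressed M1 receptor, stimulated with carbachol (final 1 uM, ~EC50), compound titration, 5 h at 37 °C. CCF4 loaded 1 h at RT; 460/530 nm ratio gave %activity and AC50.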

The nature of assay [9]: Stat Signaling Pathway (AID 446; active = well fitted curve in either direction with a large enough effect, not every such curve was filed as active;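 note: ME-180 cervical cancer cells given 40 pM IL-6 alongside compound; SIE-controlled beta-lactamase reporter measured as 460/530 nm FRET emission ratio; % is set by controls: 0 for no effect and ±100 for the full control effect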). The settings on record: ME-180 (cervical carcinoma) SIE beta-lactamase reporter, IL-6 stimulated, 5 h. The method, boiled down: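 IL-6/STAT signaling read in ME-180 cells via an SIE beta-lactamase reporter. Stimulus was 40 pM IL-6 (its AC50) for 5 hrs, so both activation and inhibition register.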
The target of assay [10] is Glucocorticoid receptor (Homo sapiens) (UniProt P04150). Put plainly: GR-EFC Redistribution (AID 451; calls by dose curve; note: potency is the fitted concentration of half-maximal effect). The settings on record: CHO-K1 GR-EFC translocation, beta-gal luminescence, 2 h. The method in brief:
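CHO-K1 cells expressing nuclear EA and GR-ED fragments of b-gal; compounds titrated up to 46 uM final, 2 h at 37 C. GR nuclear translocation read as complemented b-gal luminescence after 1 h RT detection.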

In assay [11] the target is Mitogen-activated protein kinase 10 (Mus musculus) (UniProt Q61831). Put plainly: JNK3 AlphaScreen Assay (AID 530; active = well fitted curve in either direction with a large enough effect, not every such curve was filed as active). The method in brief: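 Pre-activated (IL-1β/TNFα) JNK3 in HepG2 lysates phosphorylates biotin-GST-cJun(1-79), 10 uM ATP; anti-phospho-cJun(Ser73) AlphaScreen read at room temperature, pH 7.6 Tris buffer. Compounds pre-incubated 15 min as titrations.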
Background: Bead proximity is the source of the signal in Alpha formats.

The target in assay [12] is 3',5'-cyclic-AMP phosphodiesterase 4B (Homo sapiens) (UniProt Q07343). Nature of the assay: qHTS Assay for Inhibitors of PDE-IV (AID 607; active = well fitted activation curve with a large enough effect in the main read-out, with a control signal flat, not every such curve was filed as active; note: % of control where 0% means no effect). The method in brief: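 Live HEK293 cells with a modified cyclic nucleotide-gated (CNG) channel report intracellular cAMP via membrane-potential dye fluorescence (ex 535/em 590 nm). Endogenous PDE-IV was targeted. Compounds were tested at up to 22.9 uM final; RO 20-1724 100 uM served as control.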

Assay [13] has as its target Guanine nucleotide-binding protein G(i) subunit alpha-1 (Homo sapiens) (UniProt P63096). Nature of the assay: qHTS Assay for Inhibitors of RGS12 GoLoco Motif Activity (Green Fluorophore) (AID 879).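 Note: 0% = labeled peptide with Gαi1 and full inhibition = labeled peptide alone without protein; negative values mean loss of peptide binding seen as reduced polarization.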 The method, boiled down:
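Fluorescence polarization assay: 50 nM Gαi1 with 10 nM FITC-labeled RGS12 GoLoco peptide in 10 mM Tris pH 7.5, 150 mM NaCl, 0.1 mM GDP, 0.05% NP40, 10 min at room temperature with compound.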

Assay [14] has as its target Cytochrome P450 2C9 (Homo sapiens) (UniProt P11712). Put plainly: qHTS Assay for Inhibitors and Substrates of Cytochrome P450 2C9 (AID 883). Note: potency is the fitted concentration of half-maximal effect; nearly all actives have a fitted effect of over 60% in size. The method, boiled down: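 Signal: luciferase luminescence reporting luciferin produced by CYP2C9. Conditions: 10nM enzyme, Luciferin-H 100uM at KM, 25mM KPO4, 37C, 60 min NADPH-driven reaction. Reference: 57uM sulphaphenazole as 100% inhibition.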

Assay [15] is described as follows: qHTS Assay for Identification of Small Molecule Agonists for Thrombopoietin (TPO) Signaling Pathway (AID 917). Note: % is set by controls: 0 for no effect and ±100 for the full control effect. The method, boiled down:
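Murine Ba/F3 cells stably expressing human TPO receptor and a Glycoprotein IIb promoter–luciferase reporter were IL-3-starved overnight, then treated with compounds plus TPO (26 pM final, its EC50) for 24 hrs at 37 C; luminescence was read.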

The target in assay [16] is Muscarinic acetylcholine receptor M1 (Rattus norvegicus) (UniProt P08482). Nature of the assay: qHTS Assay for Antagonists of Acetylcholine Muscarinic M1 Receptor: Measurement of IP-One Response (AID 944). Note: nearly all actives have a fitted effect of over 75% in size. The method in brief:
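M1-CHO (rat), 2000 cells/well, overnight recovery; cpd 10 min; carbachol EC80 (200 nM), 30 min, HEPES buffer + 50 mM LiCl pH 7.4; IP-One HTRF, Ex 337, Em 620/665 nm.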

The target in assay [17] is Pyruvate kinase (Leishmania mexicana) (UniProt Q27686). Put plainly: qHTS Validation Assay for Inhibitors of Leishmania Mexicana Pyruvate Kinase (AID 945).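 Note: 0% = DMSO only neutral control wells.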 The method, boiled down: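 Eight-point qHTS titrations in triplicate, data normalized to DMSO neutral control. Reaction: 0.2 nM LmPYK E451W mutant, 0.5 mM PEP, 0.1 mM ADP, 7 mM MgCl2, pH 7.2, one hour at room temperature; luminescent ATP detection.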

Assay [18] in a line: qHTS Assay for Lipid Storage Modulators (AID 1519; calls by dose curve). The settings on record: Drosophila S3 cells, BODIPY lipid droplet/cell ratio, laser cytometry, cells loaded with oleic acid. The method, boiled down: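 Cells seeded at 5,000 per well were treated with compounds over a concentration series and loaded with oleic acid (400 uM, as added). Lipid droplet fluorescence (488 nm excitation, 500-530 nm channel) was read by laser-scanning cytometry and normalized to 20 uM Triacsin C.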

Assay [19] concerns the target Ubiquitin carboxyl-terminal hydrolase 1 (Homo sapiens) (UniProt O94782). Put plainly: Inhibitors of USP1/UAF1: Pilot qHTS (AID 504865).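 Note: rhodamine fluorescence freed from ubiquitin-rhodamine substrate followed over time; top concentration of the series differs between compounds; % is set by controls: 0 for no effect and ±100 for the full control effect; nearly all actives have a fitted effect of over 35% in size.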 The method, boiled down: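 USP1/UAF1 complex (1nM) preincubated with compound 15 min at room temperature, then Ub-Rho substrate (150nM final) added. Fluorescence read kinetically at 480/540 nm, 6 reads every 60 seconds. Buffer: 50mM HEPES pH 7.8, 0.5mM EDTA, 0.1 mg/ml BSA, 1mM TCEP, 0.01% Tween-20.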

For assay [20], the target named is Cytochrome P450 3A4 (Homo sapiens) (UniProt P08684). Nature of the assay: qHTS Assay for Activators of Cytochrome P450 3A4 (AID 885). Note: nearly all actives have a fitted effect of over 65% in size. The method, boiled down: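 Quantitative HTS format: compounds preincubated with 20nM human CYP3A4 and Luciferin-PPXE substrate at KM, reaction started by NADPH regeneration, stopped after 60 min, luciferase luminescence read 20 min later.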

Assay [21] is described as follows: Confirmatory qHTS for small molecule stabilizers of the endoplasmic reticulum resident proteome: Secreted ER Calcium Modulated Protein (SERCaMP) assay (AID 1508628). Note: % is set by controls: 0 for no effect and ±100 for the full control effect; nearly all actives have a fitted effect of over 40% in size. The method, boiled down:
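SH-SY5Y cells stably expressing GLuc-SERCaMP, treated 16 h with compound (primary 1.53, 7.67, 38.3 uM; confirmation 11 concentrations, up to 76.6 uM), then 100 nM thapsigargin for 4 h. Secreted Gaussia luciferase in medium read by coelenterazine luminescence.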

Assay [22] is described as follows: Cell Viability qHTS for small molecule stabilizers of the endoplasmic reticulum resident proteome (AID 1508629).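 Note: compound exposure about 46 h in total before the viability read.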 Note: potency is the fitted concentration of half-maximal effect. The settings on record: cell viability counter-screen, 100 nM thapsigargin for final 4 h.
The nature of assay [23]: Counterscreen qHTS for small molecule stabilizers of the endoplasmic reticulum resident proteome: GLuc-NoTag assay (AID 1508627).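 Note: SH-SY5Y cells given compound then 100 nM thapsigargin to empty ER calcium; 0% = thapsigargin alone and -100% = DMSO vehicle control.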 The method in brief:
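SH-SY5Y cells stably expressing constitutively secreted GLuc without SERCaMP tag, exposed to compound for 19 hr, then to 100 nM thapsigargin for 4 hr at 37C. Medium luciferase was read by coelenterazine luminescence without lysis.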

“And” between values parts separate entries of the source, which are not always exact repeats. Equal values may be shown once. Records with an inconclusive call do not appear. Some compounds were tested as several samples or in several runs, with calls that do not always agree. The source made the active and inactive calls. Unless noted, calls come from the whole dose curve; as a rule, active = well fitted curve in the direction sought with a large enough effect; inconclusive = small, poorly fitted or top-dose-only effect, or another doubt; inactive = no such curve, though single readings can be large; an effect the other way counts as inactive or inconclusive.

Chain of Cytochrome P450 1A2 (Homo sapiens) (P05177 whole entry, looked up): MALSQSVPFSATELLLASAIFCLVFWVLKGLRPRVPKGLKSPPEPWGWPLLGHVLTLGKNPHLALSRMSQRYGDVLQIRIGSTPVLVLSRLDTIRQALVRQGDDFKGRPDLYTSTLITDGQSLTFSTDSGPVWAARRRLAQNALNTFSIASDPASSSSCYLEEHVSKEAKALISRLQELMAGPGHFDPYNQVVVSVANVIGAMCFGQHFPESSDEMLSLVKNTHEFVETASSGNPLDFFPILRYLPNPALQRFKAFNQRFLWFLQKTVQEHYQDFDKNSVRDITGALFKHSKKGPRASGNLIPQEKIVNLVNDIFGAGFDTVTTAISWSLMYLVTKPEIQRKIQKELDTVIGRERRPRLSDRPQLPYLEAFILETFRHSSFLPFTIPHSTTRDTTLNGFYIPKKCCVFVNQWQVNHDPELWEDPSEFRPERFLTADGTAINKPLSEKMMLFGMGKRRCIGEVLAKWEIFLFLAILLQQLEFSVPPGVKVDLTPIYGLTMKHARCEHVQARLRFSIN
Chain of Glucocorticoid receptor (Homo sapiens) (P04150 whole entry, looked up, the tested form may be a part): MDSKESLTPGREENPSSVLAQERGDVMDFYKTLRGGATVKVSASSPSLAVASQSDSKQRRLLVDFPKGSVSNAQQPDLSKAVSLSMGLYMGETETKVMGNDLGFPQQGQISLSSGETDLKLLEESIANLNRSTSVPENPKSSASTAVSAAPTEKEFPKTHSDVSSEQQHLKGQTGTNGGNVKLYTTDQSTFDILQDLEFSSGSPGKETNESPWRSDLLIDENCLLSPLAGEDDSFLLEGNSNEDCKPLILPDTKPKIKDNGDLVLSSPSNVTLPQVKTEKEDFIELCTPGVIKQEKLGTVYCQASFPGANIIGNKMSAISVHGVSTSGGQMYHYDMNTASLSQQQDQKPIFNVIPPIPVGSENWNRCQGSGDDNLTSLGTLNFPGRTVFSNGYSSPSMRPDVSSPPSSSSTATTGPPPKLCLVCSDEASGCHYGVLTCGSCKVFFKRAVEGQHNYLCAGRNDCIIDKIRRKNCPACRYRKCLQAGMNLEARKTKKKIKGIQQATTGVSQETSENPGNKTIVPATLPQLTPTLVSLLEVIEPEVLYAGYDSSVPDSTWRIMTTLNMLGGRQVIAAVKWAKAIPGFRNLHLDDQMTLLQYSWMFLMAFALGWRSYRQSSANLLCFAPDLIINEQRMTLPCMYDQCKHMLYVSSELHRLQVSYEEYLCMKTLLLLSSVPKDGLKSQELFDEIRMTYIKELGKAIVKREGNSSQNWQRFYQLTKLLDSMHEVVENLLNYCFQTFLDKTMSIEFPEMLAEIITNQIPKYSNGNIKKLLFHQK
Chain of DNA dC->dU-editing enzyme APOBEC-3G (Homo sapiens) (Q9HC16 whole entry, looked up): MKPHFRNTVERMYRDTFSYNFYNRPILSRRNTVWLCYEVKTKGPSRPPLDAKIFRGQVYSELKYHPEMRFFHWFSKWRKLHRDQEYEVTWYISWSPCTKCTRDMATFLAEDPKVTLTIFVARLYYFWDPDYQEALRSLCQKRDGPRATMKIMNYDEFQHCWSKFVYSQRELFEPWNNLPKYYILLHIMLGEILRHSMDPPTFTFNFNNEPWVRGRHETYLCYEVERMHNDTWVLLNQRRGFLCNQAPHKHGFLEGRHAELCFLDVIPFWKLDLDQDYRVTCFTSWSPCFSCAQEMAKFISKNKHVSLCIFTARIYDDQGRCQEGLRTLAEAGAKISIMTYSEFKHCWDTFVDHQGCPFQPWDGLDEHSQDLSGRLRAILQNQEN
Chain of 3',5'-cyclic-AMP phosphodiesterase 4B (Homo sapiens) (Q07343 whole entry, looked up): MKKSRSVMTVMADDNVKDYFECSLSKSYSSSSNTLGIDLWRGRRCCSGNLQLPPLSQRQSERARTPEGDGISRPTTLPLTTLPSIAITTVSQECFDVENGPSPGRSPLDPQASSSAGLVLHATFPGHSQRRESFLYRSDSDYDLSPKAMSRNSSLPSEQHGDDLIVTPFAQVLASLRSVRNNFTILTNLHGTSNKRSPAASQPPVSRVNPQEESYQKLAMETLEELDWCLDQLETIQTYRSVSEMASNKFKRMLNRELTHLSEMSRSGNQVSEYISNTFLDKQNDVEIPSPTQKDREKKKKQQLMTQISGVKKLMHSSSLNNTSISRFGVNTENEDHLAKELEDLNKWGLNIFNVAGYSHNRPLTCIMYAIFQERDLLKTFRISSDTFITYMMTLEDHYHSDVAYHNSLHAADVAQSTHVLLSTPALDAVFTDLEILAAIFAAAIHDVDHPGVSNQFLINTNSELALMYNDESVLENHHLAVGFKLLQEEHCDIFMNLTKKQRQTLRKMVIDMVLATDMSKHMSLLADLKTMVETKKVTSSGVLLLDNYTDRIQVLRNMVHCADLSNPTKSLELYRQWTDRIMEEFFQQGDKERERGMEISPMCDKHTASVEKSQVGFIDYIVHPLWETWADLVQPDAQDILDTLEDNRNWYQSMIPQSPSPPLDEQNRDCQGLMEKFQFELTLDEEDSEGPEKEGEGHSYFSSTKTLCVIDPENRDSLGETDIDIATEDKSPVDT
Chain of Guanine nucleotide-binding protein G(i) subunit alpha-1 (Homo sapiens) (P63096 whole entry, looked up): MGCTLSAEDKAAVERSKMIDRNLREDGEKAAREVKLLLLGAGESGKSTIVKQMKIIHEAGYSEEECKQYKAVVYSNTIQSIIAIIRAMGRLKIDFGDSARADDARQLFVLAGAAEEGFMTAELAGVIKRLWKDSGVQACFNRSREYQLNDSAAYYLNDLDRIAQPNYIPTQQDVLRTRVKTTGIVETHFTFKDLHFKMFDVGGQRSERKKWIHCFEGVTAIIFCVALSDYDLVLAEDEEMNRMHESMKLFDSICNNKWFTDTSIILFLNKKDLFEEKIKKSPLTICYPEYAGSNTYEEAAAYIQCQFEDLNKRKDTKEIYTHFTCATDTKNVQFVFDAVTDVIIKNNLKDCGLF
Chain of Pyruvate kinase (Leishmania mexicana) (Q27686 2-499 E452W): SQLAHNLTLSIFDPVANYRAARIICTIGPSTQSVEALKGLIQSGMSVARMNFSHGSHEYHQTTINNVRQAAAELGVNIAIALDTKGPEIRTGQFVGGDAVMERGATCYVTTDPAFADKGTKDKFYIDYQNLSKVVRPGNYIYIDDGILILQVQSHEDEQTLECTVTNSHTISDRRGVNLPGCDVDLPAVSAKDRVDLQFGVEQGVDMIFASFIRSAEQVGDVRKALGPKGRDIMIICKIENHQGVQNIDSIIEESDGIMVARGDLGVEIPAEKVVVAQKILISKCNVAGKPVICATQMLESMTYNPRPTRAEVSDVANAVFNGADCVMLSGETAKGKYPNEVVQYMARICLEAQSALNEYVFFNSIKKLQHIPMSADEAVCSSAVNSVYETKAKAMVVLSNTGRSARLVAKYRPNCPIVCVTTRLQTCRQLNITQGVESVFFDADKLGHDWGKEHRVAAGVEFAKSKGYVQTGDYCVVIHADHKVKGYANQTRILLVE
Chain of Cytochrome P450 2C9 (Homo sapiens) (P11712 whole entry, looked up): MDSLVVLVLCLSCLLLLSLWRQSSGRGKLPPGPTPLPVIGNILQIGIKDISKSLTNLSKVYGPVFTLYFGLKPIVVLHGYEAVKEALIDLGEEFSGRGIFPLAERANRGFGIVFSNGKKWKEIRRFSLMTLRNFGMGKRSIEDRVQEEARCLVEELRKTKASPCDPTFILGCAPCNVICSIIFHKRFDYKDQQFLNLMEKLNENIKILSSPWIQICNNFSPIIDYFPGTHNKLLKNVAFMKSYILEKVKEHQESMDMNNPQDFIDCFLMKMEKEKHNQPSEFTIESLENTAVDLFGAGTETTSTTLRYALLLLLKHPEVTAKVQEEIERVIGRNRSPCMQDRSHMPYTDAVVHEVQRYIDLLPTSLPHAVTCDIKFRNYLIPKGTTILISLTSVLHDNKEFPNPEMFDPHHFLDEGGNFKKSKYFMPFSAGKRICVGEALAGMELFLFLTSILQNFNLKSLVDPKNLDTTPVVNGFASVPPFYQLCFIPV
Chain of Muscarinic acetylcholine receptor M1 (Rattus norvegicus) (P08482 whole entry, looked up): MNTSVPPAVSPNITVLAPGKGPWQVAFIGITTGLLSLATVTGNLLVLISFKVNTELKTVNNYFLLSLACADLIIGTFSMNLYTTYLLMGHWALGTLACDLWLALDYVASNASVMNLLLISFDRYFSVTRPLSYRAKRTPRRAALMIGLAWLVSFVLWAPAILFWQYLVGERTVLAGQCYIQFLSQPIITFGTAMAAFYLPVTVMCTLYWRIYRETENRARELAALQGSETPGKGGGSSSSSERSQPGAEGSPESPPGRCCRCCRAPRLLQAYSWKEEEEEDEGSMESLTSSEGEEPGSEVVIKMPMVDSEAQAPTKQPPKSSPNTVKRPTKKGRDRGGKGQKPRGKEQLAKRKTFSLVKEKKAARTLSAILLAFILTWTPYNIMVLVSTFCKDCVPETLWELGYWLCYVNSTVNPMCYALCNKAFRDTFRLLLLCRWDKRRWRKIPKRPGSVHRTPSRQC
Chain of Ubiquitin carboxyl-terminal hydrolase 1 (Homo sapiens) (O94782 whole entry, looked up): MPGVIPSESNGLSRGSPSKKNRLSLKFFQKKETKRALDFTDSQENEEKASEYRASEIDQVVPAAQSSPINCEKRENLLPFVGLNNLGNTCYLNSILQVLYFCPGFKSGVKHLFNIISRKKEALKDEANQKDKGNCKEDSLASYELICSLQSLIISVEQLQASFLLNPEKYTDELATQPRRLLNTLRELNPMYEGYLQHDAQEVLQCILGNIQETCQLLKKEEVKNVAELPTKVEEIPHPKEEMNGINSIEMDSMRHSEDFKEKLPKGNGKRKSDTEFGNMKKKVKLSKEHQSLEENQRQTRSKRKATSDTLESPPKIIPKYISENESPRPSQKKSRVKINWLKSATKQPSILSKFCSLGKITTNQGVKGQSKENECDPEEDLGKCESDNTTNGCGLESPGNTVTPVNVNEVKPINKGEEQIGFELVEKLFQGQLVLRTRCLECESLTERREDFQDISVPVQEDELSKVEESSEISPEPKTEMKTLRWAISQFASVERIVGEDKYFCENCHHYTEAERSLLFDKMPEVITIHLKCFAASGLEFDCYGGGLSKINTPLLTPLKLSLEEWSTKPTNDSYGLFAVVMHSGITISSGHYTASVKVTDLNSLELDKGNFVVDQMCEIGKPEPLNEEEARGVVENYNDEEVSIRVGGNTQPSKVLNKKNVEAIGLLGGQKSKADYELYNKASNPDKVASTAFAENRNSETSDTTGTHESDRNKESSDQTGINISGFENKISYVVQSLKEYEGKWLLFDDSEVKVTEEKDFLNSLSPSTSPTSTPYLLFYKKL

In the case of `O=c1oc2ccc3ccccc3c2cc1-c1nnc(Nc2cc(C(F)(F)F)ccc2Cl)s1`, the Potency result in assay [1] and in [2] was “inactive” throughout.
`COc1cccc(CNc2ccc3nc(-c4ccc(N)cc4)c(OC)n3n2)c1`: the Potency in assay [3] is 39.8 µM (active); in assay [4], > 46 µM (inactive). The Potency entry in assay [5] and in assay [6] was “inactive” throughout.
For `CC(C)NC[C@@H](O)COc1ccc(CCOCC2CC2)cc1`, the activity change, negative = inhibition is -7.61% (inactive) in assay [7] (at 17.2 µM (top of the series)); 1.38% (inactive) in assay [7] (at 38 µM (top of the series)); -13.9% (inactive) in assay [8] (at 17.2 µM (top of the series)); 5.51% (inactive) in assay [8] (at 38 µM (top of the series)); -3.72% (inactive) in assay [18] (at 25.7 µM (top of the series)); 3.94% (inactive) in assay [18] (at 57.5 µM (top of the series)). For the same compound, the Potency is 15.8 µM (active) and 12.6 µM (active) and inactive in assay [3]; > 46 µM (inactive) and > 20.6 µM (inactive) in assay [4]; > 46 µM (inactive) and > 20.6 µM (inactive) in [10]; 631 nM (active) in assay [14]. Besides, the results for the activity, negative = inhibition in assay [9] (at 17.2 µM (top of the series)) and in [9] (at 38 µM (top of the series)) were 9.37% (inactive) and 21.1% (inactive), respectively. In addition, the Potency result in assay [11], in assay [12], in assay [15], in assay [16], in assay [17] and in assay [19] was “inactive” throughout. Moreover, the Potency entry in assay [5] and in [6] was “inactive” each time. In assay [13], the compound was classed as inactive. For the same compound, the max response was 2.99% and 8.52% in assay [18] (measured here: cell count channel max response); -0.358% and 14.4% in [18] (measured here: lipid channel max response).
On to `C=C1/C(=C\C=C2\CCCC3(C)C2CCC3C(C)/C=C/C(O)C2CC2)CC(O)CC1O` (stereo unspecified), for which the Potency result in [6] was “inactive”.
Regarding `Nc1ccccc1C(=O)C[C@H](N)C(=O)O`, the Potency result in [6] is “inactive”.
For `CCCCCCCCCCCCCCC[C@@H](O)[C@H](CO)NC(C)=O`, the activity change, negative = inhibition in [6] is -11.4% [at 3.88 µM] (inactive).
Take `COc1cccc(CCc2ccccc2OCC[C@@H]2C[C@@H](O)CN2C)c1`: the Potency result in assay [20] and in assay [21] was “inactive” each time. Also, in assay [22], the Potency was 15.8 µM (active).
As for `C[C@H](CCC(=O)O)C1CC[C@H]2C3CC[C@@H]4C[C@H](O)CC[C@]4(C)C3C[C@H](O)[C@]12C` (stereo partly specified), in assay [6], the Potency entry was “inactive”.
For the compound `CCCC(=O)Nc1nc2c(ncn2[C@@H]2O[C@H]3COP(=O)(O)O[C@@H]3[C@@H]2OC(=O)CCC)c(=O)[nH]1`, the Potency entry in assay [6] is “inactive”.
For `CCCCC/C=C\C\C=C/C=C/C=C/[C@@H](SC[C@H](N)C(=O)O)[C@@H](O)CCCC(=O)O`, the activity change, negative = inhibition in [6] is -5.61% [at 0.478 µM] (inactive).
For `O=C(O)C1NCCN(C(=O)c2ccc3c(ccc4ccccc43)c2)C1C(=O)O` (stereo unspecified), the Potency result in assay [23] and in assay [21] was “inactive” throughout. The max response in [22] is 28.7% (inactive).

Values taken from PubChem BioAssay (NCATS).
